# Assay outcomes (PubChem)
# The sample as a whole holds a higher share of hits than the screen did.
# ALOX12 inh: Primary qHTS assay for inhibitors of human arachidonate 12S-lipoxygenase (ALOX12): Round 2; Polyunsaturated fatty acid lipoxygenase ALOX12 (Homo sapiens), P18054; purified 12hLO, xylenol orange hydroperoxide absorbance; Potency, µM (top dose mostly 108 µM), for inactives: at the top dose activity change, negative = inhibition, actives largely listed as inhibitors; 580,000 compounds, 1.1% hits; AID 1671190, 2021; further: potency means the concentration at half of the fitted maximal effect
# Target sequence (P18054 whole entry, looked up): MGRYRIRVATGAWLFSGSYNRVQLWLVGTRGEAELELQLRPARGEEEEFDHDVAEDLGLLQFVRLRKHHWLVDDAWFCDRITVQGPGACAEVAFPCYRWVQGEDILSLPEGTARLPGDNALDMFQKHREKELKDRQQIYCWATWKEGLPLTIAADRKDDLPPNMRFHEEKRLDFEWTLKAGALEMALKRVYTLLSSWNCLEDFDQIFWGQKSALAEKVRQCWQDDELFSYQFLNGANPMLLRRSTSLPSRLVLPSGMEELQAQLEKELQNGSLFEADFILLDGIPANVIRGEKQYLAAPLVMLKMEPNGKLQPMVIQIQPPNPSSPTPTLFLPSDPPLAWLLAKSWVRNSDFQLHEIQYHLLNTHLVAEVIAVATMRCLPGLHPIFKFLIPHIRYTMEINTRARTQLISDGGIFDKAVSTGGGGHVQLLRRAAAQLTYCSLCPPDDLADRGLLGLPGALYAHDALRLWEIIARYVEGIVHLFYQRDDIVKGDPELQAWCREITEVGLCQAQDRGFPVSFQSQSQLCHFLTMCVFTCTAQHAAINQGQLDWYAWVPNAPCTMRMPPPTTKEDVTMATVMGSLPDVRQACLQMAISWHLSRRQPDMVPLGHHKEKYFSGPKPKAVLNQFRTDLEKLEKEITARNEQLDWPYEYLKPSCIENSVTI
#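 Hydroperoxide product was detected by ferrous iron/xylenol orange as the 573 to 405 nm absorbance ratio. Arachidonic acid at 40 uM (final) was turned over for 30 min at room temperature by 150 nM human 12hLO, pH 7.0 Hepes buffer, after 15 min compound preincubation.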
# DT40 TDP1 CPT: qHTS for Inhibitors of human tyrosyl-DNA phosphodiesterase 1 (TDP1): qHTS in cells in presence of CPT; chicken DT40 Tdp1-/-;hTDP1 cells + 20 nM CPT, ATP luminescence, 48 h; Potency, µM (highest dose often 46.2 µM), for the others: top-dose activity change, negative = growth inhibition, hits mostly inhibitors; 420,000 compounds, 12% hits; AID 686979, 2013; further: potency means the concentration at half of the fitted maximal effect; nearly all actives have a fitted effect of over 55% in size
#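 Chicken DT40 Tdp1-/- cells stably complemented with human TDP1 were seeded at 400 cells/well in medium containing 20 nM camptothecin, exposed to pin-transferred compounds, and grown at 37 °C for at least 48 hr. Viability was read as ATP luminescence.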
# HT1080 IDH1KD tx: qHTS for induction of synthetic lethality in tumor cells producing 2HG: qHTS for the HT-1080-IDH1KD cell line. HT-1080 IDH1 knockdown viability, ATP luminescence, 48 h. Potency, µM (doses to about 46.1 µM), inactives show top-dose activity, negative = toxicity, most hits filed as cytotoxic. 360,000 compounds, 2% hits. AID 686971, 2013;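 further: potency means the concentration at half of the fitted maximal effect; 0% = DMSO wells and -100% = cell-free medium wells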
#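 After a 2 h attachment period, IDH1KD HT-1080 cells took pin-transferred compound for 48 h at 37 °C; ATP-based luminescence after 10 min room-temperature reagent incubation reported viability.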
# TDP1 cell noCPT: qHTS for Inhibitors of human tyrosyl-DNA phosphodiesterase 1 (TDP1): qHTS in cells in absence of CPT. DT40 Tdp1-/- hTDP1 cells, no CPT, ATP luminescence, 48 h. Potency, µM (titrated, usually from 46.2 µM), inactives show top-dose activity change, negative = growth inhibition, hits mostly inhibitors. 420,000 compounds, 15% hits. AID 686978, 2013; further: potency means the concentration at half of the fitted maximal effect; nearly all actives have a fitted effect of over 55% in size
#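 Chicken DT40 Tdp1-/- cells stably complemented with human TDP1 were seeded at 400 cells/well with DMSO in place of 20 nM camptothecin. After compound pinning, cells grew at least 48 hr at 37 °C; viability read by CellTiter-Glo luminescence.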
# HT1080NT lethal: qHTS for induction of synthetic lethality in tumor cells producing 2HG: qHTS for the HT-1080-NT fibrosarcoma cell line; HT-1080-NT fibrosarcoma viability, CellTiter-Glo ATP luminescence, 48 h; Potency, µM (doses to about 46.1 µM), for inactives: top-dose activity, negative = less viability, most hits filed as cytotoxic; 360,000 compounds, 1.6% hits; AID 686970, 2013;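 further: NT is the 2HG producing partner of a matched IDH1 knockdown line; potency means the concentration at half of the fitted maximal effect; 0% = DMSO-treated cells and -100% = media-only wells without cells; nearly all actives have a fitted effect of over 55% in size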
#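 A 48-hour cytotoxicity screen used HT-1080-NT cells plated 2 hours before compound delivery. ATP-based CellTiter-Glo luminescence measured viability, normalized to DMSO and no-cell controls.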
# IL-1B inflam inh: qHTS for Inhibitors of Inflammasome Signaling: IL-1-beta AlphaLISA Primary Screen. THP-1 LPS/ATP IL-1B secretion, AlphaLISA, 16 h; stronger effect = lower value. activity change, % at 57.5 µM. 360,000 compounds, 4.7% hits; in the data active means activity change below about -50%; inconclusive means mostly about -30% to -49%
#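 THP-1 cells pretreated 1 hr with compounds (up to 57.5 uM final), then stimulated with LPS (250 ng/mL final) plus ATP (1.25 mM final); secreted IL-1B measured by AlphaLISA after 16 hr, decreased signal indicating inhibition.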
# The depositor's hits bear a star; u = inconclusive; x = not tested or not shown; [ ] = another dose, or the depositor's remark. Unless noted, the call rests on the fitted dose curve; in most records, active means well fitted curve in the direction sought with a large enough effect; inconclusive means small, poorly fitted or top-dose-only effect, or another doubt; inactive means no such curve, though single readings can be large; an effect the other way counts as inactive or inconclusive. Unless noted, on the % scale 0 is the no-effect control and ±100 the full control effect.
SMILES,ALOX12 inh,DT40 TDP1 CPT,HT1080 IDH1KD tx,TDP1 cell noCPT,HT1080NT lethal,IL-1B inflam inh
COc1cccc(C(O)c2nc(-c3ccc(N(C)C)cc3)cs2)c1 (configuration not stated),-2.7%,23.1µM*,u,16.4µM*,-17.9%,28.1
CC(C)(C)S(=O)N1Cc2cc(C(=O)NCc3ccc4c(c3)OCO4)nc(-c3cccc(-c4cc5ccccc5o4)c3)c2[C@@H]1CCO (some centres not stated),u,u,u,u,23.1µM*,-22.5
CC(NC(=O)c1cc2ccccc2oc1=O)c1cccs1 (configuration not stated),7.5%,x,x,x,x,x
CCN(CC)C(=O)C1=C(C)N(Cc2ccccc2)C(=O)C(CC(=O)NCCc2ccccn2)C1 (configuration not stated),-4.4%,-3.3%,6.3%,-11.6%,7.4%,8.2
N#Cc1c(NCc2ccccc2)ccnc1Cl,383.3%,u,-3.9%,20.6µM*,-21.0%,5.8
Cc1ccccc1Cn1c(=N)n(CC(=O)c2ccc([N+](=O)[O-])cc2)c2ccccc21,u,4.11µM*,-19.1%,5.17µM*,-27.9%,x
C(=C\c1ccccc1)/CN1CCN(C(c2cc3ccccc3o2)c2nnnn2C2CCCC2)CC1 (configuration not stated),-17.3%,u,11.5%,u,16.4%,-20.3
CCOC(=O)C1CCN(Cc2cnc(Oc3ccc(Cl)cc3C)s2)CC1,-14.5%,4.3%,-0.7%,-23.4%,16.3%,-2.8
CCc1cc(=O)n(CC(=O)NCc2ccc(OC)cc2)c(N2CCOCC2)n1,1.1%,x,x,x,x,x
O=C(Nc1cc(Cl)ccc1F)c1ccc(-n2cncn2)c([N+](=O)[O-])c1,-21.9%,-8.3%,9.8%,u,6.7%,u
COc1ccc(SCCc2ccncc2)cc1,1.2%,1.3%,-2.1%,3.8%,-4.7%,-4.4
Cc1nnc2n1N=CC=C(C(C)(C)C)S2,0.0%,1.7%,4.9%,-2.6%,2.7%,-26.3
CC(C)Cc1nc(CN(C)C(=O)c2cccc(CCC(C)(C)O)c2)no1,18.1%,x,x,x,x,x
COc1ccc(C(O)Cn2c(=N)n(CCCN(C)C)c3ccccc32)cc1 (configuration not stated),-1.6%,u,-1.2%,u,-12.3%,-27.8
O=S1(=O)N[C@H](c2ccccc2)C[C@H](c2ccc(C(F)(F)F)cc2)O1,-3.1%,14.6µM*,-0.4%,u,-1.5%,-7.4
COc1ccccc1NS(=O)(=O)c1cc(NC(=O)c2sccc2C)ccc1N1CCOCC1,0.0%,20.6µM*,-27.6%,u,-21.9%,-15.9
CC(CNC(=O)c1cc(=O)c2ccccc2o1)N1CCOCC1 (configuration not stated),24.8%,x,x,x,x,x
CCC1CCCCN1CCCNC(=O)C1CCN(Cc2nc(-c3ccc(Cl)cc3)oc2C)CC1 (configuration not stated),x,3.66µM*,u,2.59µM*,18.4µM*,-90.3*
Cn1c(SCC(=O)c2cc(Cl)c(Cl)s2)nnc1-c1ccco1,0.0%,4.6%,1.0%,-29.6%,-1.2%,x
COc1ccc(/C=C/C(=O)Nc2cc(S(=O)(=O)N3CCOCC3)ccc2OC)cc1,u,-27.3%,4.6%,-16.2%,14.2%,-26.9
COc1ccc2c(c1)c1nnc(SCCN3CCOCC3)nc1n2C,x,u,-8.8%,15.8µM*,-5.4%,x
CC(C)(C)C(=O)Nc1nnc(SCC(=O)NC2CCCC2)s1,4.7%,-2.6%,9.1%,-16.3%,13.0%,9.9
O=C(N/N=C/c1c(Cl)nc2ccccn2c1=O)c1cccnc1,3.16µM*,u,-14.1%,u,2.0%,0.0
